Here are results for 55 compounds from PubChem BioAssay AID1259313 (Sanford-Burnham Center for Chemical Genomics, 2017).

Hit rate of the full screen: of about 340,000 compounds, about 8,500 (2.5%) were called active. The sample holds actives, similar compounds and a random draw of the others, so the mix is not that of the screen. Unmarked numbers belong to inactive results.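 The calls were made as follows: active = melting temperature shift of at least 10% of the positive control shift, at one fixed dose; inactive = the rest.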

In this assay the test system is Glutamate receptor ionotropic, NMDA 3A (GRIN3A) ligand-binding domain. Kind of assay: NR3A LBD thermal stabilization by compounds – biophysical, differential scanning fluorimetry, uHTS, primary screen (AID 1259313). To be noted: at 25 µM, active compounds read high, 0% = protein alone, 100% = glycine-bound protein. Background: In DSF a fluorescence change marks the thermal transition of the protein.
`O=C(N/N=C/c1ccc(Cl)cc1)c1nc2ccc([N+](=O)[O-])cc2c(=O)[nH]1`: the Tm shift relative to glycine control is 1.51%.

With `Cn1ccc(=NC=C(C#N)C#N)c2ccccc21`, the Tm shift relative to glycine control is -0.6%. The value for `COc1ccc(-c2ccc3nnc(SCC(=O)Nc4ccc(NC(C)=O)cc4)n3n2)cc1` was -5.8%; that for `COc1ccc(/C=C/C(=O)OCC(=O)NCc2cccs2)cc1OC` was 0.79%; that for `CCOc1ccc(N/C(N)=N/c2nc(C)c(C)c(=O)[nH]2)cc1` was 2.12%. Regarding `COc1ccc(CNC(=O)c2nnn(CC(=O)Nc3cc(C)cc(C)c3)c2N)cc1`, the Tm shift relative to glycine control is 29.7% (active). In the case of `CCCCCNC(=O)c1cccnc1SCC(=O)Nc1ccccc1OC` it was 8.62%; in that of `CCOC(=O)c1ccccc1NC(=O)CSc1nc2c(sc(=S)n2CC)c(=O)[nH]1`, 2.58%; in that of `COc1ccc2[nH]c(C(=O)Nc3ccccc3Cl)cc2c1`, 1.25%. The value for `O=C(CN1C(=O)CC(c2ccccc2)=Nc2ccccc21)NC1CCCCC1` was 300% (active). In the case of `Cc1cc(C)c2c(-n3cccc3)c(NC(=O)OCc3ccccc3)sc2n1` it was 0.08%; in that of `O=C1/C(=C\c2ccc([N+](=O)[O-])cc2)CS(=O)(=O)C/C1=C/c1ccc([N+](=O)[O-])cc1`, -9.77%. Take `CS/C(=C\[N+](=O)[O-])Nc1ccc(C)cc1`: the Tm shift relative to glycine control is -1.04%. In the case of `O=C(CSc1ccc(-c2ccccn2)nn1)Nc1ccccc1` it was -2.4%; in that of `COc1ccc(N2CCN(C(=S)Nc3ccc(S(N)(=O)=O)cc3)CC2)cc1`, 1.93%; in that of `COc1ccc(Nc2cc(=O)oc3ccccc23)cc1`, 13.9% (active). The value for `COc1cccc(Nc2nc(N)c([N+](=O)[O-])c(NCc3ccco3)n2)c1` was -10.5%. With `Cc1ccc(C(=O)OCC(=O)NC(=O)Cc2ccccc2)c(O)c1`, the Tm shift relative to glycine control was 0.78%. In the case of `CNC(=O)c1sc(Nc2ccc(OCc3ccccc3)cc2)nc1C` it was 33.7% (active). The value for `Cc1cccc(N=C2NC(=O)CS2)c1C` was 5.95%; that for `COc1ccc2nc(C)cc(Nc3cccc(C(=O)O)c3)c2c1` was -1.4%; that for `COc1ccccc1N1CCN(/N=C/c2ccc(O)cc2O)CC1` was 1.98%. Turning to `COC(=O)C1=C(C)N(C)C(=S)NC1c1ccccc1` (stereo not given), the Tm shift relative to glycine control was 1.46%.

As to `C/C(Cc1ccccc1)=N\NC(=O)CNC(=O)c1ccc2c(c1)OCCO2`, the Tm shift relative to glycine control is 12.5% (active). In the case of `COc1ccc(-c2ccc3c(c2)C2CC3CCN2CCC#N)cc1` (stereo not given) it was 0.87%; in that of `O=C(CSc1ccc(/C=N/NC(=O)c2cccc(F)c2)o1)Nc1ccccc1`, 12.4% (active). For `COc1ccc(NC(=O)CSCc2ccc([N+](=O)[O-])cc2)cc1OC`, the Tm shift relative to glycine control is 4.6%. For `CC(=O)Nc1ccc(CN2CCN(Cc3ccc(F)c(F)c3)C(CCO)C2)cc1` (stereo not given), the Tm shift relative to glycine control was -0.08%. With `COc1ccc(NC(=S)N2CCC(NC(=O)c3cccc(F)c3)CC2)cc1`, the Tm shift relative to glycine control is 1.82%. In the case of `CCOc1cc(/C=N/Nc2cc(C)nc3ccc(C)cc23)ccc1O` it was -6.31%. As for `Cn1cccc1C(=O)OCC(=O)c1ccc(Br)s1`, the Tm shift relative to glycine control was 14% (active).

For the compound `CCCc1cc(-c2nc(-c3ccc(C)cc3)cs2)ccn1`, the Tm shift relative to glycine control was -8.16%. On to `O=C(NCC1(N2CCCCC2)CCCCC1)c1cccc(S(=O)(=O)Nc2ccccc2Cl)c1`, for which the Tm shift relative to glycine control was -0.85%. Regarding `CCOC(=O)C1CCCN(C(=O)Cn2ncc3c(=O)oc4ccc(C)cc4c32)C1` (stereo not given), the Tm shift relative to glycine control is -4.2%. The value for `Nc1nonc1-n1nnc(C(=O)N/N=C/c2cc(Br)ccc2O)c1CSC1=NCCS1` was 11.5% (active). In the case of `CCN1C(=O)[C@H]2[C@@H](c3ccc(-c4ccc(OC)cc4)cc3)N[C@@](Cc3ccccc3)(C(=O)OC)[C@H]2C1=O`, the Tm shift relative to glycine control was -3.39%. The value for `CCN(CC)c1ccc(NC(=O)c2ccc(=O)[nH]c2)cc1S(=O)(=O)Nc1ccc(OC)cc1` was -4.98%; that for `Cc1ccc(OCC(=O)Nc2ccc(C(=O)O)cc2NC(=O)COc2ccc(C)c(C)c2)cc1C` was -0.84%; that for `CNC1(c2nnnn2-c2c(C)cccc2C)CCOC(C)(C)C1` (stereo not given) was 0.08%. Turning to `CCC(C(=O)OCC(=O)Nc1c(Cl)cc(Cl)cc1Cl)c1ccccc1` (stereo not given), the Tm shift relative to glycine control is -8.02%. Turning to `OC(C#CCN1CCOCC1)(c1ccccc1)C1CCCCC1` (stereo not given), the Tm shift relative to glycine control was 0.88%. Regarding `CC(=O)c1cccc(NC(=S)N2CCCC2)c1`, the Tm shift relative to glycine control was 2.43%. The value for `Cc1cc(NC(=O)COc2ccc([N+](=O)[O-])cc2)no1` was 1.03%; that for `CC(C)(CNC(=O)CNC(=O)C1CCCCC1)N1CCOCC1` was -1.27%. The value for `COC(=O)C1CCN(C(=O)NC2CC(=O)N(c3ccc4c(c3)OCCO4)C2)CC1` (stereo not given) was 0.42%; that for `CCOn1c(=O)c(=O)n(O)c2ccccc21` was 6.16%.

Regarding `O=C(COC(=O)c1cccc(Br)c1)Nc1cccc2c1C(=O)c1ccccc1C2=O`, the Tm shift relative to glycine control was 14.9% (active). The value for `Cc1cccc(NC(=S)N2CCC(C(=O)c3ccc(F)cc3)CC2)c1` was -1.17%; that for `COc1ccc(C(=O)Nc2sc(C)c(C)c2CN2CCOCC2)cc1` was -2.24%.

As to `CCc1ccccc1NC(=O)CN(c1ccc(OC)cc1OC)S(=O)(=O)c1ccccc1[N+](=O)[O-]`, the Tm shift relative to glycine control was -2.68%. Turning to `COc1ccc(C)cc1-n1nnnc1SCc1nc2ccccc2c(=O)[nH]1`, the Tm shift relative to glycine control is 0.31%. The value for `COc1ccc(NC(=O)C(=O)NCC(=O)Nc2cccc(C(F)(F)F)c2)cc1` was 7.67%; that for `CCS(=O)(=O)Nc1cccc(-c2cc(-c3ccccc3)c3cc(C)ccc3n2)c1` was 10.6% (active). Take `FC(F)(F)c1nnc2ccc(N3CCN(c4ccccc4)CC3)nn12`: the Tm shift relative to glycine control is -3.49%. Regarding `Cc1ccccc1N/C(SCc1ccc(Cl)cc1)=C(/C#N)C(N)=O`, the Tm shift relative to glycine control was -24%.
